In PubChem BioAssay AID1159580 (chemical genetic matrix, 2015):
Values joined by “and” are separate entries in the source; they are usually repeats but may differ in a detail not shown here. Equal entries are not always repeated. Out of some 5,500 compounds screened, about 2,000 (36%) were called active. Another 18% or so got no clear call; they are omitted. Some of the results follow. A number with no mark means an inactive call. No stated cut-off is given here; in the data, active means normalized growth mostly below about 0.91 (no sharp cut-off); inconclusive means no clear call, values can overlap the other calls; inactive means mostly above about 0.92.

Test: chemical genetic growth profiling, strain panel (AID 1159580);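 further: tested at 20 µM; growth read once vehicle control cultures reached saturation at 30 °C; 1 = growth at the plate median or of vehicle wells; lower values mean less growth of the strain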
Settings: S. cerevisiae deletion strains, growth OD

CN1CCN(C2=Nc3cc(Cl)ccc3Nc3ccccc32)CC1
normalized growth (locus YAL013W, strain DEP1, hits give low values): 1.02
normalized growth (locus YAL021C, strain ccr4, hits give low values): 0.991
normalized growth (locus YAL026C, strain drs2, hits give low values): 0.953
normalized growth (locus YAL030W, strain snc1, hits give low values): 1.01
normalized growth (locus YAL040C, strain CLN3, hits give low values): 1.01
normalized growth (locus YBL061C, strain skt5, hits give low values): 0.968
normalized growth (locus YBR009C, strain hhf1, hits give low values): 1.01
normalized growth (locus YBR021W, strain FUR4, hits give low values): 0.979
normalized growth (locus YBR023C, strain chs3, hits give low values): 0.987
normalized growth (locus YBR171W, strain sec66, hits give low values): 0.975
normalized growth (locus YBR229C, strain ROT2, hits give low values): 1.01
normalized growth (locus YBR231C, strain swc5, hits give low values): 0.988
normalized growth (locus YBR279W, strain paf1, hits give low values): 0.983
normalized growth (locus YCL011C, strain gbp2, hits give low values): 0.984
normalized growth (locus YCL016C, strain dcc1, hits give low values): 0.954
normalized growth (locus YCL029C, strain bik1, hits give low values): 1.01
normalized growth (locus YCL061C, strain MRC1 (second series), hits give low values): 1
normalized growth (locus YCL061C, strain MRC1, hits give low values): 0.984
normalized growth (locus YCL069W, strain vba3, hits give low values): 0.981
normalized growth (locus YCR088W, strain abp1, hits give low values): 0.985
normalized growth (locus YDL005C, strain med2, hits give low values): 0.984
normalized growth (locus YDL035C, strain GPR1, hits give low values): 1
normalized growth (locus YDL040C, strain nat1, hits give low values): 1
normalized growth (locus YDL074C, strain BRE1, hits give low values): 0.935
normalized growth (locus YDL101C, strain DUN1, hits give low values): 0.996
normalized growth (locus YDL134C, strain PPH21, hits give low values): 0.991
normalized growth (locus YDL185W, strain tfp1, hits give low values): 1.01
normalized growth (locus YDL192W, strain arf1, hits give low values): 1.02
normalized growth (locus YDR001C, strain nth1, hits give low values): 0.989
normalized growth (locus YDR069C, strain doa4, hits give low values): 0.968
normalized growth (locus YDR101C, strain arx1, hits give low values): 1
normalized growth (locus YDR137W, strain rgp1, hits give low values): 1.15 [resistant] (active)
normalized growth (locus YDR150W, strain NUM1, hits give low values): 1.01 and 0.991
normalized growth (locus YDR159W, strain sac3, hits give low values): 0.948
normalized growth (locus YDR162C, strain NBP2, hits give low values): 0.97
normalized growth (locus YDR195W, strain ref2): 1.04
normalized growth (locus YDR297W, strain sur2, hits give low values): 0.976
normalized growth (locus YDR318W, strain mcm21, hits give low values): 1.02
normalized growth (locus YDR334W, strain swr1, hits give low values): 0.98
normalized growth (locus YDR335W, strain msn5, hits give low values): 0.977
normalized growth (locus YDR363W, strain ESC2, hits give low values): 0.884
normalized growth (locus YDR388W, hits give low values): 1.02
normalized growth (locus YDR392W, strain spt3, hits give low values): 0.801
normalized growth (locus YDR502C, strain sam2, hits give low values): 0.994
normalized growth (locus YEL003W, strain gim4, hits give low values): 0.987
normalized growth (locus YEL037C, strain rad23, hits give low values): 0.979
normalized growth (locus YEL061C, strain CIN8 (second series), hits give low values): 0.977
normalized growth (locus YEL061C, strain CIN8, hits give low values): 1.05
normalized growth (locus YER002W, strain NOP16, hits give low values): 0.997
normalized growth (locus YER015W, strain faa2, hits give low values): 0.991
normalized growth (locus YER016W, strain bim1, hits give low values): 0.966
normalized growth (locus YER110C, hits give low values): 1.03
normalized growth (locus YER111C, strain swi4, hits give low values): 0.975
normalized growth (locus YER155C, strain BEM2 (second series), hits give low values): 0.802 (active)
normalized growth (locus YER155C, strain BEM2, hits give low values): 1.01
normalized growth (locus YER167W, strain BCK2, hits give low values): 1
normalized growth (locus YFR010W, strain ubp6, hits give low values): 1.02
normalized growth (locus YGL078C, strain dbp3, hits give low values): 1.01
normalized growth (locus YGL086W, strain mad1, hits give low values): 1.02
normalized growth (locus YGL167C, strain pmr1, hits give low values): 0.989
normalized growth (locus YGL173C, strain kem1, hits give low values): 0.98
normalized growth (locus YGL227W, strain vid30, hits give low values): 0.969
normalized growth (locus YGL240W, strain doc1, hits give low values): 1.03
normalized growth (locus YGL248W, strain PDE1, hits give low values): 0.99
normalized growth (locus YGL253W, strain hxk2, hits give low values): 0.982
normalized growth (locus YGR078C, strain PAC10, hits give low values): 0.975 and 1.01
normalized growth (locus YGR135W, strain pre9, hits give low values): 0.987
normalized growth (locus YGR229C, strain SMI1, hits give low values): 0.948
normalized growth (locus YGR252W, strain gcn5, hits give low values): 0.994
normalized growth (locus YHR013C, strain ard1, hits give low values): 0.917
normalized growth (locus YHR027C, strain rpn1, hits give low values): 0.985
normalized growth (locus YHR030C, strain SLT2, hits give low values): 1.02 and 1.07
normalized growth (locus YHR079C, strain IRE1 (second series), hits give low values): 1.03
normalized growth (locus YHR079C, strain IRE1, hits give low values): 1.03
normalized growth (locus YHR094C, strain hxt1, hits give low values): 1.02
normalized growth (locus YHR129C, strain ARP1, hits give low values): 1.01
normalized growth (locus YHR142W, strain chs7, hits give low values): 0.949
normalized growth (locus YHR200W, strain rpn10, hits give low values): 1.01
normalized growth (locus YIL066C, strain RNR3, hits give low values): 1.01
normalized growth (locus YIL073C, strain SPO22, hits give low values): 1.1
normalized growth (locus YIL125W, strain kgd1, hits give low values): 1.02
normalized growth (locus YIR030C, strain dcg1, hits give low values): 1.02
normalized growth (locus YJL092W, strain hpr5, hits give low values): 0.985
normalized growth (locus YJL095W, strain BCK1 (second series), hits give low values): 0.991
normalized growth (locus YJL095W, strain BCK1, hits give low values): 0.945 and 1.05
normalized growth (locus YJL115W, strain asf1, hits give low values): 0.969
normalized growth (locus YJL129C, strain trk1, hits give low values): 0.969
normalized growth (locus YJL134W, strain LCB3, hits give low values): 1.01
normalized growth (locus YJL154C, strain vps35, hits give low values): 0.981
normalized growth (locus YJL164C, strain tpk1, hits give low values): 0.999
normalized growth (locus YJL166W, strain qcr8, hits give low values): 1
normalized growth (locus YJL168C, strain set2, hits give low values): 1.03
normalized growth (locus YJL187C, strain SWE1 (second series), hits give low values): 1
normalized growth (locus YJR043C, strain POL32, hits give low values): 1.02
